The record followed here is PubChem BioAssay.

The structures appear in SMILES notation.

The nature of this assay: basal RPMI8226 mitochondrial membrane potential changes, profiling panel, cell-based, JC-1 fluorescence, 24 h, 100 nL compound (AID 1169). Also: test concentration not given here. The conditions noted are these: RPMI8226 myeloma, JC-1 mitochondrial potential fluorescence, higher = more signal.
`CC[C@H](C)C(=O)O[C@H]1CC[C@]2(C)C3=C(CCC2C1(C)C)[C@]1(C)CC[C@H]([C@H](C)CCCC(C)C)[C@@]1(C)CC3` (stereo not given in full) came in with a z-score of -0.509.

Turning to `COCCn1c(C(=O)N2CCCC2)cc2c1C[C@H]1CN(C(=O)c3ccccc3)[C@@](Cc3ccccc3)(C(=O)OC)[C@@H]21`, the z-score is -0.803.

Molecule `C[C@]1(C(=O)NCC(F)(F)F)c2ccccc2C(=O)N(Cc2ccc(OC(F)(F)F)cc2)[C@H]1c1ccc(CO)cc1` returned a z-score of 1.04.

The molecule `CN(C)CCCNC(=O)[C@@H]1c2ccccc2C(=O)N(C2Cc3ccccc3C2)[C@H]1c1ccc(CO)cc1` yielded a z-score of -0.066.

In turn, `Cc1c(NC(=O)/C(C#N)=C/c2ccc(Cl)cc2)c(=O)n(-c2ccccc2)n1C` yielded a z-score of -0.0999.

`C=CCC(OC(C)=O)[C@@H]1[C@@H](N(Cc2ccc(-c3ccccc3)cc2)C(=O)c2cccc3ccccc23)c2cc(OCCCO)ccc2N1C(=O)c1ccc2ccccc2c1` (stereo not given in full): the z-score is -0.53.

Regarding `COCCOC(=O)N1C(=O)[C@@]2(c3ccccc31)[C@H](c1ccc(OCCO)cc1)N1[C@H](c3ccccc3)[C@H](c3ccccc3)OC(=O)[C@H]1[C@@H]2C(=O)N1CCN(c2ncccn2)CC1`, the z-score stood at 0.1.

In turn, `C=C(/C(=C/C[C@@H](OC(C)=O)c1ccccc1OCCO)c1cc(C(=O)OC)ccc1OC)C(C)C` gave a z-score of 0.367.

Consider `CCCC[C@H]1OB(O)C[C@H]2C1=C(COC)C[C@H]1C(=O)C=CC(=O)[C@H]12`, for which the z-score was -0.59.

With `COc1ccc(NC(=O)O[C@H]2[C@H](OC(=O)Nc3ccc4c(c3)OCO4)[C@H](OC(=O)Nc3ccc4c(c3)OCO4)[C@@H](OC)O[C@@H]2CO)cc1`, the z-score is -0.685.

The molecule `C=CCN1C(=O)[C@]2(O[C@H](CCO)[C@@H]([Si](C)(C)c3ccc(OC)cc3)[C@@H]2C)c2ccccc21` had a z-score of -1.18.

Molecule `COC(=O)[C@]1(CO)N=C(c2ccc(OCCCO)cc2)O[C@@H]1c1ccccc1CN=[N+]=[N-]` displayed a z-score of 0.00663.

As for `COc1cccc(OC)c1C(=O)O[C@H]1[C@@H]2OC(=O)[C@H](Cc3cccc(Br)c3)C/C=C/C[C@@H](Cc3cccc(Br)c3)C(=O)O[C@H]2[C@@H](OC)O[C@@H]1CO`, the z-score is -0.735.

In turn, `COCCOC(=O)N1C(=O)[C@@]2(c3cc(C#CC4(O)CCCCCC4)ccc31)[C@H](C(=O)NC[C@H](O)c1ccccc1)[C@H]1C(=O)O[C@H](c3ccccc3)[C@H](c3ccccc3)N1[C@@H]2c1ccc(O)cc1` displayed a z-score of -0.643.

Consider `O=C1C2C=CC(C(O)c3ccc([N+](=O)[O-])cc3)N(Nc3ccccc3)C2C(=O)N1c1ccccc1` (stereo not given), for which the z-score is -1.01.

`C=C(CCCC)C(=O)CC[C@H](OC(C)=O)c1ccccc1OCCO` came in with a z-score of -0.706.

For `C=C(COC)/C(=C/C[C@H](OC(=O)c1ccncc1)c1ccc(OCCO)cc1)c1cc(C(=O)OC)ccc1OC`, the z-score was determined as 0.368.

`COC(=O)[C@@]1(Cc2ccc(OC)cc2)[C@@H]2[C@@H](CC(=O)[C@H]2CC(=O)C(=O)N2CCCC2)CN1C(=O)c1ccccc1` registered a z-score of -1.01.

Molecule `CCOC(=O)C[C@H]1[C@H](OC(=O)c2ccc(-c3ccccc3)cc2)[C@@H](NC(=O)CC(C)C)c2cc(OCCCO)ccc2N1C(=O)Cc1ccc(OC)cc1` returned a z-score of 0.908.

`C=CCN1C(=O)[C@]2(O[C@H](CCn3cc([C@H](O)c4ccccc4)nn3)[C@@H]([Si](C)(C)c3ccc(OC)cc3)[C@@H]2C)c2cc(N3C(=O)c4cccc5cccc3c45)ccc21` showed a z-score of -1.02.
